Results taken from the supplement of paper PMC11732987, “Enantioselective OTUD7B fragment discovery through chemoproteomics screening and high-throughput optimisation” (Communications Chemistry, 2025).

Columns and labels:
Assay in all cases: log2 ratio of Biotin-Ahx-Ub-VS probe labelling (fragment/DMSO); higher = less target engagement (more negative = stronger competition), active = hit call of the paper (q ≤ 0.05, log2 ratio ≤ -1)
Conditions in all cases: compound concentration: 200 uM; treatment time: 3 h
USP34 = USP34 (UniProt Q70CQ2)
Summary of the method: (§1)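 HEK293T lysate in Tris/CHAPS/IGEPAL buffer with protease inhibitors (495 µg per sample) was given fragment at 200 µM or vehicle for 3 h, in triplicate. It then received Biotin-Ahx-Ub-VS at 0.5 µM final for 1 h. Labelled DUBs were NeutrAvidin-enriched, digested with LysC and trypsin, and run by diaPASEF LC-MS/MS. Values are average log2 fragment/vehicle ratios by unpaired t-test on global-median-normalised Spectronaut quantities of proteins with ≥2 unique peptides.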

USP36 = molecular target: T1, USP36 (UniProt Q9P275)
T1 sequence (whole entry): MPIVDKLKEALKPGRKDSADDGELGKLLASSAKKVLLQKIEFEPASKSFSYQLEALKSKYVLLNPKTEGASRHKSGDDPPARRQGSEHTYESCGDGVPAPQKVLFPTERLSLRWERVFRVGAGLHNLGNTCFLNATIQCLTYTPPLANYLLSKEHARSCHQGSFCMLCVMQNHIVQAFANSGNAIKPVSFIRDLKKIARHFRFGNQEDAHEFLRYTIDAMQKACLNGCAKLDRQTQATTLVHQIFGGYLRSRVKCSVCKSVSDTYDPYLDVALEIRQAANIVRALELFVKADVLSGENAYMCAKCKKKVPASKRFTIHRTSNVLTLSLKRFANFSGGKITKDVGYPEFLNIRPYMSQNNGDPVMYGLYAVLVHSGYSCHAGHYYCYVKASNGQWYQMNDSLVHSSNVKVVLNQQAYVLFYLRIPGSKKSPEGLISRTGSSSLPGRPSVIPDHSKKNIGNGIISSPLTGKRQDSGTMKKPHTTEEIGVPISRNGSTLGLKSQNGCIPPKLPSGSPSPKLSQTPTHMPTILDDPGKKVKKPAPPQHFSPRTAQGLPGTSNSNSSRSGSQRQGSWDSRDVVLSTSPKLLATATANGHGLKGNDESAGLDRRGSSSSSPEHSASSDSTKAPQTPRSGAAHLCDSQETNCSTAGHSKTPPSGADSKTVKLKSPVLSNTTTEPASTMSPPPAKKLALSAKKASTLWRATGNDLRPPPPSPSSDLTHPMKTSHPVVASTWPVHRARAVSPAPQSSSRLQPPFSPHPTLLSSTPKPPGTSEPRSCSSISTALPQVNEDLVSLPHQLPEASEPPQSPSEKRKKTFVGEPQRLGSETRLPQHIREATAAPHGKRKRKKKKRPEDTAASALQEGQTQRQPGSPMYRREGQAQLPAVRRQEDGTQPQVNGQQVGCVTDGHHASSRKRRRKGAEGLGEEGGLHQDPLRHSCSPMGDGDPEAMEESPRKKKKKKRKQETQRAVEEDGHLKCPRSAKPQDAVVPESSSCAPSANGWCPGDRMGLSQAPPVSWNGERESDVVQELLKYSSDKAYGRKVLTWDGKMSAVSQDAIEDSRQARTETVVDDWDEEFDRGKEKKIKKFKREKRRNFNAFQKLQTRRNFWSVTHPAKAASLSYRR
Summary of the method: as §1

USP38 = molecular target: T2, USP38 (UniProt Q8NB14)
T2 sequence (whole entry): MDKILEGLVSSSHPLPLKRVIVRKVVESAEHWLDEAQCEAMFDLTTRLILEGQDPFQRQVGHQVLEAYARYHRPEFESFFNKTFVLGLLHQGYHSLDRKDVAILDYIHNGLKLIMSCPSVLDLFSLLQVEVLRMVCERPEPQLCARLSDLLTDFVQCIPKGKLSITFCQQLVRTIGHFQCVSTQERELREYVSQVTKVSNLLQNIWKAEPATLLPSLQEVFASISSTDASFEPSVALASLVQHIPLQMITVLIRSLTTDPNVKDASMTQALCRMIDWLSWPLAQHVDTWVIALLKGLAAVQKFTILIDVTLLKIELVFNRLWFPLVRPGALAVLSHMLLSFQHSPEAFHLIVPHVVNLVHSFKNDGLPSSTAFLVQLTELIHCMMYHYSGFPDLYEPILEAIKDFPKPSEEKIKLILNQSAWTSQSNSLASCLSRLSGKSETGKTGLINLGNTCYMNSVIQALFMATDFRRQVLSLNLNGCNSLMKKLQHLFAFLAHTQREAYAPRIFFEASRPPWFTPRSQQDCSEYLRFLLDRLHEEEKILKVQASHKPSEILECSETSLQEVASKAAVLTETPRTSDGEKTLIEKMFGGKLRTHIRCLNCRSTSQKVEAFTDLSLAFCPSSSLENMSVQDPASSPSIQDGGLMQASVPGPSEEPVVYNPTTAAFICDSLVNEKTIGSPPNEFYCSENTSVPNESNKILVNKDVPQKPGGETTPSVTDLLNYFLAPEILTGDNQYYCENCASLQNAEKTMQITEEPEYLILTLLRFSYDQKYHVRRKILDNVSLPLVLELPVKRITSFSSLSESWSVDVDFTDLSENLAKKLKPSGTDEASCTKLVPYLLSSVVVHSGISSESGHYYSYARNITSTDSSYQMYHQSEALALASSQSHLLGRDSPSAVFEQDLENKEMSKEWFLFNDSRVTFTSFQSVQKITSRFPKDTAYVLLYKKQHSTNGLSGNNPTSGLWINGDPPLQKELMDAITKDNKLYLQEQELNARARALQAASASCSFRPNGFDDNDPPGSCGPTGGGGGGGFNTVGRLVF
Summary of the method: as §1

USP39 = molecular target: T3, USP39 (UniProt Q53GS9)
T3 sequence (whole entry): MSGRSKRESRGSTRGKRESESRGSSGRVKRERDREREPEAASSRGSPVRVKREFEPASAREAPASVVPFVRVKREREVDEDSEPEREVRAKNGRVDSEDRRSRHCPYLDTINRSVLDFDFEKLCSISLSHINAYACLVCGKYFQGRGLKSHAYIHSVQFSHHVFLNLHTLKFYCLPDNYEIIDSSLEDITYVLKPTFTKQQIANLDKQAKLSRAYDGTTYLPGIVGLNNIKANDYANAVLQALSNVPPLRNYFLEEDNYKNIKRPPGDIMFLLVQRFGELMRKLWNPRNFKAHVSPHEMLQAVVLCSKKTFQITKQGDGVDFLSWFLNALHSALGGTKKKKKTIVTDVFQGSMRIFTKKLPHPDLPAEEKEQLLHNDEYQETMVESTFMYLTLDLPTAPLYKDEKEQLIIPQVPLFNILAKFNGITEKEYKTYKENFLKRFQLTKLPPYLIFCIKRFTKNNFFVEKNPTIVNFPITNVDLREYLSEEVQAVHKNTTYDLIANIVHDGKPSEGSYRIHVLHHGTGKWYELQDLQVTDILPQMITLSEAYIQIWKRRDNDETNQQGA
Summary of the method: as §1

USP4 = molecular target: T4, USP4 (UniProt Q13107)
T4 sequence (whole entry): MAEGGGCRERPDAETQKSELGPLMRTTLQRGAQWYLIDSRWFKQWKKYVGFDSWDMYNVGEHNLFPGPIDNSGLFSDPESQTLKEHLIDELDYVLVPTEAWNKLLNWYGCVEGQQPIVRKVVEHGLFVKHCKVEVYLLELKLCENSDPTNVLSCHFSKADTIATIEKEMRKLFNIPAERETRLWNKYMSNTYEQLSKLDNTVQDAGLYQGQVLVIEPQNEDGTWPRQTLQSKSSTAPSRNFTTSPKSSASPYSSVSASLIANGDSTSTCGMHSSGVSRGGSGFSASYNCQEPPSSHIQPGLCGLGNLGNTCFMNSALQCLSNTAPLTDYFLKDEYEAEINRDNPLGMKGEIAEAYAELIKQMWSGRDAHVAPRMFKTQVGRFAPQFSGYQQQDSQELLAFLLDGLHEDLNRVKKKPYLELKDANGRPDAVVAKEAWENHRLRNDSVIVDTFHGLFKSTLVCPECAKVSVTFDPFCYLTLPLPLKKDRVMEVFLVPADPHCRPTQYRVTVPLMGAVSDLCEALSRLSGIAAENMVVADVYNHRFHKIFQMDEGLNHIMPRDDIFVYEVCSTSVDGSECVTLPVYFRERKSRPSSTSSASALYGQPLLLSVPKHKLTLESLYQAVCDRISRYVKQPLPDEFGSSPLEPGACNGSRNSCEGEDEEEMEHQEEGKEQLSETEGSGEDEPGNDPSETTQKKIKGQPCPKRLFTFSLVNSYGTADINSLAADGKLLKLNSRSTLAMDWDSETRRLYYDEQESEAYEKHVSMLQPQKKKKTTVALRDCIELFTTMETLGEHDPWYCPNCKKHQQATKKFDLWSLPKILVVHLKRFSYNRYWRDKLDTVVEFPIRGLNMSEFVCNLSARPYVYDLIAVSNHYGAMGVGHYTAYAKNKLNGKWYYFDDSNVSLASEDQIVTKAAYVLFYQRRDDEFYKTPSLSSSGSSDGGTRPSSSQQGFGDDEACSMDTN
Summary of the method: as §1

Measured: log2 ratio of Biotin-Ahx-Ub-VS probe labelling

Chain of USP34 (Q70CQ2 whole entry, the tested form may be a part): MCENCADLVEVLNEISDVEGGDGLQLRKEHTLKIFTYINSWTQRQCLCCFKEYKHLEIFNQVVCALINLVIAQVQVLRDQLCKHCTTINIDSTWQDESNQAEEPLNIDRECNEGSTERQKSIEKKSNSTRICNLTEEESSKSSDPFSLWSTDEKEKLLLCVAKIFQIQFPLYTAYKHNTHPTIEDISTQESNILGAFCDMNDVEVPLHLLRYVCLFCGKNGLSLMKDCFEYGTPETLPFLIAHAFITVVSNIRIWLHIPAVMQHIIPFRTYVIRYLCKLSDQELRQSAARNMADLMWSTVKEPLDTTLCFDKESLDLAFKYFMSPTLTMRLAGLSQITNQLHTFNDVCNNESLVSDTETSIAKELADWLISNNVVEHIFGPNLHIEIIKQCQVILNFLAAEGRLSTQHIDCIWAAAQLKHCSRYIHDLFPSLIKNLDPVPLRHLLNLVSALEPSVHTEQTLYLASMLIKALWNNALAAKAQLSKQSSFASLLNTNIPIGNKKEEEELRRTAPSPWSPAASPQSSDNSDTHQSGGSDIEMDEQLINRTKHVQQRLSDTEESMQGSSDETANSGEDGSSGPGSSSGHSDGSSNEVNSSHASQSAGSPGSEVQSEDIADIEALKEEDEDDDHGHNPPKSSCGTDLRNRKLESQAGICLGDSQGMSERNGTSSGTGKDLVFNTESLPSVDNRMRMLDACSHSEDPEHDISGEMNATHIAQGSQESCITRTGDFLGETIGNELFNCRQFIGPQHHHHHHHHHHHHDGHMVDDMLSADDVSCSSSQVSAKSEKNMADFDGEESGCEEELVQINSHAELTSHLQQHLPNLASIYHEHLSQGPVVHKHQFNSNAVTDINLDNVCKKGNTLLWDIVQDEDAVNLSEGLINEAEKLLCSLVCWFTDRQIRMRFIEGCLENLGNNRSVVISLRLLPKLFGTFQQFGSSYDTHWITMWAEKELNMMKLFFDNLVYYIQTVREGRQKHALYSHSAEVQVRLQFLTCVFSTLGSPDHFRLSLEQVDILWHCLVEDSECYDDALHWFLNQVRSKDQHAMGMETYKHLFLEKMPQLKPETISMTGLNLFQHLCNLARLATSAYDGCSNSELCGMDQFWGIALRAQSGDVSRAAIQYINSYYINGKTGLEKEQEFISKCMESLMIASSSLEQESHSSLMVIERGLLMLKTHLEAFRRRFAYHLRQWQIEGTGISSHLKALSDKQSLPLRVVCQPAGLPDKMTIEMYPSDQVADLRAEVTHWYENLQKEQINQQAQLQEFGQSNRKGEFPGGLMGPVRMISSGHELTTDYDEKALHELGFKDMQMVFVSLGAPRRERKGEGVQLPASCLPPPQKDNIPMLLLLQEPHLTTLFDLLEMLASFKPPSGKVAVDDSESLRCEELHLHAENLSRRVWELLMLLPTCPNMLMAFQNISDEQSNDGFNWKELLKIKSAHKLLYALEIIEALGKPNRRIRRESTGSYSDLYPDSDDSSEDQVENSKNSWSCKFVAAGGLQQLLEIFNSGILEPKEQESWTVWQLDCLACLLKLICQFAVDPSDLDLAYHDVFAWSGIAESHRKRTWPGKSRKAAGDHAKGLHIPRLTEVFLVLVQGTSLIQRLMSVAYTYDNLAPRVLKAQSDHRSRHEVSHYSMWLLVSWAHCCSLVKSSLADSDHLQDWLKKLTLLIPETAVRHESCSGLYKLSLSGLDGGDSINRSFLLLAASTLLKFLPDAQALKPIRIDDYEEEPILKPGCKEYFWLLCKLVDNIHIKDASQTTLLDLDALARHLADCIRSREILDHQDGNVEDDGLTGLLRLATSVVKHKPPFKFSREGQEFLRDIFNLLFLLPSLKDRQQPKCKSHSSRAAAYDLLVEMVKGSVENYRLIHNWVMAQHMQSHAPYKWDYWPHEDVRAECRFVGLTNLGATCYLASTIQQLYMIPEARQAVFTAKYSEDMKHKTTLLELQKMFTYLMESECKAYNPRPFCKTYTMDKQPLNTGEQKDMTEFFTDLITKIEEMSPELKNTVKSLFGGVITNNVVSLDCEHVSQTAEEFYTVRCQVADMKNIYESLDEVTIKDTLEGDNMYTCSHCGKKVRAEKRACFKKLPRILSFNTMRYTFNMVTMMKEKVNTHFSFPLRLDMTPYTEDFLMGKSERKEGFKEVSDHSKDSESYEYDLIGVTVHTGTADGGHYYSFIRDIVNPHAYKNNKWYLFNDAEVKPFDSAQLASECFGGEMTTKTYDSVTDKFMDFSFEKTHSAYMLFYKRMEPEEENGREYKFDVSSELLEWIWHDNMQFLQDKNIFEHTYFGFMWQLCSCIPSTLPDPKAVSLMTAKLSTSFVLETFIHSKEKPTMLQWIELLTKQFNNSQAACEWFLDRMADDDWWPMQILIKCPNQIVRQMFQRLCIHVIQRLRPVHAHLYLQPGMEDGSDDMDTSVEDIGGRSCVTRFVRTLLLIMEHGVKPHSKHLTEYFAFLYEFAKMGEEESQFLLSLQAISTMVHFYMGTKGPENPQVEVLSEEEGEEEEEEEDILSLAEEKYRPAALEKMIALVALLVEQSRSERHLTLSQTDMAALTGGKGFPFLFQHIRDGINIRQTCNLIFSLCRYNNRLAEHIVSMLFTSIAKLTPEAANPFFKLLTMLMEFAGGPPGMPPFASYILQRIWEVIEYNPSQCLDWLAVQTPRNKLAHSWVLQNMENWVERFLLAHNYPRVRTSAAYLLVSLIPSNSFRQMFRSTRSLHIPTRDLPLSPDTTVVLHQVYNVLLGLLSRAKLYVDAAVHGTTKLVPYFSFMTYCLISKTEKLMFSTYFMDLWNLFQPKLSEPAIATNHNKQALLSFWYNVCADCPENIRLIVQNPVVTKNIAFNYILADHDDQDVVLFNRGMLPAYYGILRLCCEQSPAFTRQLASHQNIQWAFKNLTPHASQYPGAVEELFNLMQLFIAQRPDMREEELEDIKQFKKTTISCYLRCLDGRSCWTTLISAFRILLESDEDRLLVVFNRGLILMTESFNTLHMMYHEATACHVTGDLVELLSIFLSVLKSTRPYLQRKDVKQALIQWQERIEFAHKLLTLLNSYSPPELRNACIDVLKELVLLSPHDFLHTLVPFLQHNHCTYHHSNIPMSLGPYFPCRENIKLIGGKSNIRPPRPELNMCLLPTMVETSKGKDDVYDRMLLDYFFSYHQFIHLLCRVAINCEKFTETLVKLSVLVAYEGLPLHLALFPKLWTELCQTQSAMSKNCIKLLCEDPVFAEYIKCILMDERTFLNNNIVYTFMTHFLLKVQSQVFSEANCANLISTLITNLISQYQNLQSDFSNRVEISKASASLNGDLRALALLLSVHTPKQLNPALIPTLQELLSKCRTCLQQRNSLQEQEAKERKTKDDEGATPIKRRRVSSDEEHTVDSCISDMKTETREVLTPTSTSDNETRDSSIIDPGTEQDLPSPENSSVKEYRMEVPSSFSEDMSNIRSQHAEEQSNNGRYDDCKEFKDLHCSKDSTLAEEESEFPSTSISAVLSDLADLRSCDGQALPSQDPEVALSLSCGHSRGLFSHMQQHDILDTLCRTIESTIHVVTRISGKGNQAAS

Cc1cccc(N(CCC#N)C(=O)CCl)c1C
inactive: USP34 -0.119 | USP36 -0.0707 | USP38 -0.0489 | USP39 -0.305 | USP4 0.163
